# PubChem BioAssay
# “And” between values parts separate entries of the source, which are not always exact repeats. Equal entries are not always repeated. The source made the active and inactive calls.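 Rule for the calls, unless noted: active = compounds whose cell count with miR-34 switched on is under 0.7 times the count with it off; inactive = the rest.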
# Experiments:
# [1] = P. berghei load reduction in hepatocytes – cell-based, HepG2, luciferase luminescence, HepG2 viability, primary screen (AID 624349; in the data active = parasite load remaining mostly below about 12%, no sharp cut-off; inactive = mostly above about 10%;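 note: 100% = mean of DMSO negative control wells on the same plate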); conditions: P. berghei liver stage in HepG2, luciferase luminescence, concentration not given here; parasite load remaining: stronger effect = lower value; viability: measured here: HepG2 viability without parasites
# [2] = Wnt pathway potentiators raising nuclear beta-catenin – imaging, WNT3A-conditioned medium, mouse C2C12, NPC library, primary screen (AID 1117326; in the data active = nuclear beta-catenin stimulation mostly above about 4.2%, no sharp cut-off; inactive = mostly below about 10%); conditions: stronger effect = higher value
# [3] = stimulators of insulin release from INS-1E, primary screen, cell-based, 5 mM glucose, NPC library (AID 1117329;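 active = compound raises insulin release from rat beta cells at 5 mM glucose, no numeric limit stated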); conditions: rat INS-1E insulin secretion, at 10 µM, stronger effect = higher value
# [4] = growth inhibition of GSK3B-pretreated HCT116 cells – cell-based, CellTiter-Glo, 0.2 to 20 µM (AID 1117336;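 active = compounds lowering colon cancer cell viability after pretreatment blocking the GSK3B kinase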); conditions: HCT116 viability after GSK3B inhibitor, at 20 µM, stronger effect = higher value
# [5] = inhibition of endothelial tube formation, primary screen, imaging, VEGF stimulated, CD31 staining, tube area, NPC library (AID 1117340;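 active = compound that reduces growth-factor-driven endothelial tube area in a mixed cell culture, no cutoff stated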); conditions: VEGF-stimulated ADSC/ECFC co-culture, at 10 µM, stronger effect = higher value
# [6] = GLP1 release stimulators, primary, NCI-H716, NPC library (AID 1117341;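 active = compound raises GLP1 secretion from the human gut endocrine cells, with no numeric limit stated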); conditions: NCI-H716 cells, at 10 µM, stronger effect = higher value
# [7] = HCT116 colon cancer cell growth inhibition, primary screen, CellTiter-Glo luminescence, NPC library (AID 1117342;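 active = compounds that lower survival of HCT116 colon cancer cells in the luminescence readout, no numeric limit stated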); conditions: at 20 µM (top of the series)
# [8] = reduced SW480 viability measured with CellTiter-Glo, NPC library, primary (AID 1117343;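 active = compounds that lower viability of the colon cancer cells in the luminescence readout, with no numeric limit stated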); conditions: CellTiter-Glo luminescence; at 20 µM (top of the series) unless noted
# [9] = NPC library primary testing for decreased DLD-1 cell viability via CellTiter-Glo (AID 1117346;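 active = compounds that lower survival of DLD-1 colon cancer cells in the luminescence readout, no cutoff given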); conditions: DLD-1 viability, CellTiter-Glo luminescence; at 20 µM (top of the series)
# [10] = EMT-state selective cytotoxicity in co-culture – imaging, PC-3E GFP, TEM4-18 mCherry, primary screen (AID 1345086;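 active = compounds killing one labelled cell type while sparing the other, by normalised counts and ratio limits, not self-fluorescent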;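 for all read-outs here: cells exposed to compound for 72 h before imaging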;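 for red/green cell ratio (normalised): normalised mesenchymal count divided by normalised epithelial count so high means epithelial killing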); conditions: PC-3E GFP / TEM4-18 mCherry co-culture, imaging cell counts, at 1 µM; for red/green cell ratio (normalised): actives lie on both sides, counts scaled to control wells, 1 = unselective
# [11] = viability loss with induced miR-34 in A549 – imaging, A549 dox-inducible miR-34, nuclei and caspase counts, primary screen (AID 1347080); conditions: A549 miR-34 inducible, Hoechst nuclei count, 48 h
# [12] = biological target: NAD(+) hydrolase SARM1 (Homo sapiens) (UniProt Q6SZW1); test: blocking NAD cleavage by SARM1 SAM-TIR – cell lysate, NAD-Glo luminescence (AID 1508614;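 active = compound whose remaining NAD level is above about 45 nM, limit read from the data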;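 note: higher remaining NAD means stronger inhibition of SARM1 NADase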); conditions: SAM-TIR HEK293T lysate NADase, at 1 µM, stronger effect = higher value
# [13] = MELAS cybrid and Rieske KO viability enhancers – cell-based, MELAS cybrids, Rieske KO mouse fibroblasts, CellTiter-Glo, primary screen (AID 1508586;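 active = mean z-score across replicates of 1.96 or higher in either the MELAS or the Rieske mutant cell line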;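 note: z relative to plate mean and SD of compound and empty wells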); conditions: low glucose
# [14] = compounds altering viability of human ES cells (AID 493140; call rule not given here;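 note: cells exposed to compounds for four days before counting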); conditions: human embryonic stem cell survival screen; stronger effect = higher value
# [15] = measured here: epithelial PC-3E GFP cell survival
# [16] = measured here: mesenchymal TEM4-18 mCherry cell survival
# [17] = stronger effect = lower value, cell number ratio, induced over uninduced
# [18] = measured here: relative caspase fold change +Dox/-Dox
# [19] = measured here: total cells with miR-34 induction, stronger effect = lower value
# [20] = measured here: total cells without miR-34 induction
# [21] = MELAS cybrid survival, CellTiter-Glo 48 h, stronger effect = higher value
# [22] = Rieske KO mouse fibroblast survival, CellTiter-Glo 72 h
# NAD(+) hydrolase SARM1 (Homo sapiens), sequence (Q6SZW1 whole entry, looked up): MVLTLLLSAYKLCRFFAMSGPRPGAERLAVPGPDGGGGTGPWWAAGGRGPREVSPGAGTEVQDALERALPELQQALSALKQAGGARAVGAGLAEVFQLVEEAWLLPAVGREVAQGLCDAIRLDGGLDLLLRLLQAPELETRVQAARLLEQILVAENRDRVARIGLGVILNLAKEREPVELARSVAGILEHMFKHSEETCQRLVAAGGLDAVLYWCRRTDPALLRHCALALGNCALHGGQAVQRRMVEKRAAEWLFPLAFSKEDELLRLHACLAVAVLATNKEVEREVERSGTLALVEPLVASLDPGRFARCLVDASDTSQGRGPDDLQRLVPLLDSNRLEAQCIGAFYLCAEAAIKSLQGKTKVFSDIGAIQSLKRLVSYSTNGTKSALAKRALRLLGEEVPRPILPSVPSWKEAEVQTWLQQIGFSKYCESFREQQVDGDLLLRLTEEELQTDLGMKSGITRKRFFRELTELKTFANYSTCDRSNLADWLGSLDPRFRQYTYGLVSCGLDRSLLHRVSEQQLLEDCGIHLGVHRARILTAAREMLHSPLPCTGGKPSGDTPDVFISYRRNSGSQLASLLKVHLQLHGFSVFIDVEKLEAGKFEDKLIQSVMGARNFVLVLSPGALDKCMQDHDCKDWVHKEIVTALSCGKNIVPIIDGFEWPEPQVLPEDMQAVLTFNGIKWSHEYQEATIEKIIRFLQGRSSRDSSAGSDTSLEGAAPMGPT
smiles,measurement,setting,value
CCCCCCCCCCCCCCCCCCCCCCO,parasite load remaining,[1],85.5% (inactive)
same,viability,[1],109%
same,nuclear beta-catenin stimulation,[2]; at 10 µM,3.4% (inactive)
same,nuclear beta-catenin stimulation,"[2]; stimulation, at 2 µM",2.9%
same,insulin secretion stimulation,[3],-2.5% (inactive)
same,viability decrease,[4],-7.2% (inactive)
same,tube area decrease,[5],-8.1% (inactive)
same,GLP1 secretion stimulation,[6],1.1% (inactive)
same,inhibition of viability,[7],-36.7% (inactive)
same,viability decrease (inhibition),[8],16.6% (inactive)
same,viability decrease (inhibition),[9],7.8% (inactive)
same,red/green cell ratio (normalised),[10],1.1 (inactive)
same,normalised cell number,[10]; [15],0.99
same,normalised cell number,[10]; [16],1.09
same,fold change,[11]; [17],0.841 (inactive)
same,fold change,[11]; [18],5.17
same,cell count,[11]; [19],10500
same,cell count,[11]; [20],12500
same,remaining NAD,[12],10 nM (inactive)
CCCN(CCC)CCc1cccc2c1CC(=O)N2,parasite load remaining,[1],55.3% (inactive)
same,viability,[1],102%
same,nuclear beta-catenin stimulation,[2]; at 10 µM,2.8% (inactive)
same,nuclear beta-catenin stimulation,"[2]; stimulation, at 2 µM",1.5%
same,insulin secretion stimulation,[3],2.8% (inactive)
same,viability decrease,[4],8% (inactive)
same,tube area decrease,[5],-10% (inactive)
same,GLP1 secretion stimulation,[6],3.9% (inactive)
same,inhibition of viability,[7],21.3% (inactive)
same,viability decrease (inhibition),[8],29.8% (inactive)
same,viability decrease (inhibition),[9],26.9% (inactive)
same,red/green cell ratio (normalised),[10],1.06 (inactive)
same,normalised cell number,[10]; [15],0.99
same,normalised cell number,[10]; [16],1.05
same,fold change,[11]; [17],0.948 (inactive) and 0.94 (inactive) and 0.88 (inactive)
same,fold change,[11]; [18],1.29 and 1.47 and 5.03
same,cell count,[11]; [19],9580 and 9680 and 11700
same,cell count,[11]; [20],10100 and 10300 and 13300
same,z-score,[13]; [21],0.118 (inactive) and -0.361 (inactive)
same,z-score,[13]; [22],0.253 and -0.254
same,remaining NAD,[12],10 nM (inactive)
OC(CCN1CCCCC1)(c1ccccc1)C1CC2C=CC1C2 (configuration not stated),survival,[14],9.67 (inactive)
same,parasite load remaining,[1],61.4% (inactive) and 36.1% (inactive)
same,viability,[1],78.3% and 106%
same,nuclear beta-catenin stimulation,[2]; at 10 µM,0.3% (inactive)
same,nuclear beta-catenin stimulation,"[2]; stimulation, at 2 µM",-0.7%
same,insulin secretion stimulation,[3],4.5% (inactive)
same,viability decrease,[4],-65.7% (inactive)
same,tube area decrease,[5],1.4% (inactive)
same,GLP1 secretion stimulation,[6],-4% (inactive)
same,inhibition of viability,[7],36.4% (inactive)
same,viability decrease (inhibition),[8],39.6% (inactive)
same,viability decrease (inhibition),[9],2.7% (inactive)
same,red/green cell ratio (normalised),[10],0.98 (inactive)
same,normalised cell number,[10]; [15],0.85
same,normalised cell number,[10]; [16],0.83
same,fold change,[11]; [17],1.01 (inactive) and 0.963 (inactive) and 0.83 (inactive)
same,fold change,[11]; [18],1.73 and 0.774 and 4.12
same,cell count,[11]; [19],10100 and 7400 and 10600
same,cell count,[11]; [20],9960 and 7680 and 12700
same,z-score,[13]; [21],-0.399 (inactive)
same,z-score,[13]; [22],0.122
same,remaining NAD,[12],10 nM (inactive)
